# Source: PubChem
# Tau fluor counter – counter-screen for tau fibril formation inhibitors | tau K18 P301L Alexa594 fluorescence, heparin fibrillization | Potency, µM (highest dose often 57.7 µM), for the others: at the top dose activity change, negative = decrease | hit rate 0.93% among 280,000 | AID 1463; also: potency is read from the fitted curve at half-maximal effect; nearly all actives have a fitted effect of over 55% in size
#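 Human K18 P301L tau (15 uM unlabeled plus 0.24 uM Alexa 594-labeled, final) in 100 mM sodium acetate pH 7 was mixed with compound and 20 uM heparin and incubated 6 hr at 37 C.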
# Sfp PPTase inh – blocks B. subtilis Sfp PPTase activity | Q9F4F7 | Biochemical Sfp PPTase activity, qHTS | Potency, µM, for the others: largest response in the series, negative = inhibition, hits mostly inhibitors | hit rate 3.5% among 310,000 | AID 1490;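 also: the enzyme is Sfp with the accession as filed and its product quenches rhodamine fluorescence; potency is read from the fitted curve at half-maximal effect; 0% = enzyme reaction without inhibitor and -100% = no enzyme wells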
#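 After 15 min at room temperature with compound, 15 nM Sfp received 5 uM rhodamine-CoA plus 12.5 uM BHQ-2-ybbR (50 mM Hepes pH 7.6, 10 mM MgCl2). Rate came from the fluorescence difference over 30 min, ex 525/em 598 nm.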
# Tau fibril ThT – inhibitors of human tau fibril formation, thioflavin T binding | recombinant tau K18 P301L (four-repeat tau fragment), heparin-induced fibrillization, ThT fluorescence | Potency, µM (highest dose often 57.4 µM), for inactives: at the highest dose activity, negative = inhibition, hits mostly inhibitors | hit rate 2.1% among 270,000 | AID 1460; also: potency is read from the fitted curve at half-maximal effect; nearly all actives have a fitted effect of over 55% in size
# Target sequence (P10636 561-689 P618L limits assumed): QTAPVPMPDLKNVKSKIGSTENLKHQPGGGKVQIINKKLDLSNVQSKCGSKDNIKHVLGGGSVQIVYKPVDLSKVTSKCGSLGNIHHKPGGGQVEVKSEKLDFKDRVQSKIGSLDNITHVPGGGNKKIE
#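 Recombinant human tau K18 fragment […] carrying P301L, 15 uM unlabeled plus 0.24 uM Alexa 594-labeled, was fibrillized with 20 uM heparin in 100 mM sodium acetate pH 7 for 6 hr at 37 C; 30 uM ThT fluorescence read after 1 hr.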
# Tau FP inhib – blocks human tau fibril formation measured by polarization; Potency, µM (top dose mostly 57.7 µM), for inactives: at the highest dose activity, negative = inhibition, usual class: inhibitors; hit rate 0.39% among 280,000; K18 P301L tau heparin fibrillization, Alexa594 FP, 6 h; P10636; also: potency is read from the fitted curve at half-maximal effect; nearly all actives have a fitted effect of over 55% in size
#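 FP of Alexa 594-tau after heparin (20 uM) induction. Substrate: human K18 P301L, 15 uM unlabeled, 0.24 uM labeled. Buffer 100 mM sodium acetate pH 7. 6 hr, 37 C.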
# Coupling enz – coupling enzyme interference in Giardia aldolase counter-screen. coupling enzyme system counterscreen, AmpLite Red fluorescence. activity change, negative = inhibition, % at 58.2 µM, hits read low. hit rate 0.67% among 290,000. AID 2472; in the data active = activity change below about -30%
#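 Fluorescence at 525 nm excitation and 598 nm emission measured inhibition of the coupled detection system without aldolase. Compounds (at 57.5 uM final) were preincubated 10 min at room temperature with coupling enzyme reagent before a 20 min substrate/AmpLite Red step.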
# Starred values were filed as active, the others as inactive; ? = inconclusive; / = no result shown; ! = not confirmed by another sample; [ ] = remark or other dose. Compounds with a hit are over-represented: about 5.2% of the library has one in this group of screens. Unless noted, calls follow the shape of the dose curve; as a rule, active = well fitted curve in the direction sought with a large enough effect; inconclusive = small, poorly fitted or top-dose-only effect, or another doubt; inactive = no such curve, though single readings can be large; an effect the other way counts as inactive or inconclusive. Unless noted, % is scaled to controls: 0 for no effect and ±100 for the full control effect.
SMILES,Tau fluor counter,Sfp PPTase inh,Tau fibril ThT,Tau FP inhib,Coupling enz
Cc1c(O)c(CN2CCCC2)cc2c3c(c(=O)oc12)CCC3,-21.9%,-14.2%,12.6µM*,?,0.8
O=C(CSc1nnc(-c2ccco2)o1)N1CCCCC1,/,7.4%,/,/,1.1
CCOC(=O)C1=C(C)OC(N)=C(C#N)C1c1ccc(C)o1 (stereo not drawn),-9.0%,11.1%,-11.8%,-1.9%,-0.1
Clc1ccccc1-c1csc(Nc2cccnc2)n1,-26.6%,31.6µM*,-18.9%,15.9%,-2.1
N#Cc1c(/N=C/c2ccco2)sc2c1CCC2,-16.3%,-12.1%,?,-5.2%,1.8
Cc1cccc(N2CCN(S(=O)(=O)c3csc(C(N)=O)c3)CC2)c1C,?,/,-3.5%,-11.5%,/
CC(CNC(=O)c1cnn(-c2ccc(F)cc2)c1-n1cccc1)c1ccccc1 (stereo not drawn),-13.8%,/,?,6.7%,/
O=C1c2ccccc2C(=O)N1CCC(c1ccc(F)cc1)c1ccco1 (stereo not drawn),-0.1%,14.1µM*,-14.9%,6.6%,4.1
CCN(CC)C(=O)c1sc2nc(N3CCOCC3)c3c(c2c1N)CCCC3,-27.7%,44.7µM*,?,-7.7%,-0.4
O=C(Cn1nc(CNc2ccc(Cl)cc2)[n+]2c1CCCCC2)c1ccc(Br)cc1,-13.1%,?,?,6.6%,1.1
COc1cc(NC2CCCCC2O)c2nc(-c3ccc(Cl)cc3)ccc2c1 (stereo not drawn),?,?,?,?,-31.0*
CN(C)c1ccc(-c2cncnc2NCCN2CCOCC2)cc1,/,79.4µM*,/,/,-13.7
NC(=S)N/N=C/c1ccc(-c2ccc([N+](=O)[O-])cc2)o1,?,3.55µM*,7.94µM*,?,-13.0
O=C(NCCn1cc(SCc2ccc(C(F)(F)F)cc2)c2ccccc21)c1cccs1,5.62µM*[quencher],/,?,-13.7%,/
Cc1ccc2c(CN3CCCCC3)cc(=O)oc2c1C,/,0.4%,/,/,3.7
Cc1ccc(/C=N/NC(=O)c2cc(-c3ccncc3)nc3ccccc23)o1,/,-24.4%,/,/,-0.1
O=C1CSC(=S)N1N1C(=O)c2cccc([N+](=O)[O-])c2C1=O,-25.0%,0.708µM*,12.6µM*,?,-13.7
CCOC(=O)c1ccc(NC(=O)Cn2ncc3c(C)n(Cc4ccccc4F)c(C)c3c2=O)cc1,-13.8%,/,-0.3%,-14.6%,/
S=C(NCCCN1CCOCC1)NCCCN1CCOCC1,-0.7%,7.08µM*,-11.5%,-11.7%,-22.0
CCN1CCCC1CNC(=O)c1ccc2c(c1)NC(=O)/C(=C\c1ccc(C)cc1)S2 (stereo not drawn),/,50.1µM*,/,/,1.7
CCCCOC(=O)Nc1nnc(C(C)C)s1,0.6%,9.3%,8.1%,-11.8%,1.0
O=C(Nc1ncc([N+](=O)[O-])s1)c1ccc2c(c1)OCO2,/,?,/,/,-32.3*
Cc1cccc(N=C2NC(=O)/C(=C/c3cccnc3)S2)c1C,-13.4%,?,?,-11.8%,-12.7
O=C(NCCNc1ccc(Cl)cc1[N+](=O)[O-])c1cccnc1,-13.9%,8.8%,?,3.4%,0.5
CC1(C)CC(=O)C2=C(C1)N(Cc1cccnc1)C(=O)C2(NC(=O)c1cccnc1)C(F)(F)F (stereo not drawn),-2.7%,31.8%,2.3%,-3.9%,0.6
SMILES,Tau fluor counter,Sfp PPTase inh,Tau fibril ThT,Tau FP inhib,Coupling enz
c1cc(-c2cnn3cc(-c4ccc(OCCN5CCCCC5)cc4)cnc23)ccn1,/,-2.8%,/,/,-2.7
O=C1/C(=C/c2ccc(N3CCOCC3)o2)SC(=Nc2ccccc2)N1CCc1c[nH]c2ccccc12,?,2.82µM*,14.1µM*,?,-6.8
CCC(=O)N1CCN(c2ccc(NC(=O)c3ccc(N4CCOCC4)c([N+](=O)[O-])c3)cc2)CC1,/,14.5%,/,/,/
Cc1cc(/C=C2\C(=N)N3N=C(c4ccco4)SC3=NC2=O)c(C)n1Cc1ccccc1,?,?,12.6µM*,-7.5%,-1.0
NS(=O)(=O)c1ccc(CCNCc2cc(Br)ccc2OCc2ccccc2F)cc1,-26.0%,50.1µM*,-18.0%,-8.5%,0.3
CCOc1cc2sc(N3CCC(C(=O)Nc4ccccc4Cl)CC3)nc2cc1Br,-29.9%,/,?,8.5%,/
Cc1ccc(S(=O)(=O)Nc2ccc(O)c(S(=O)(=O)c3ccc(C)cc3)c2)cc1,/,1.8%,/,/,-0.3
Cc1ccc(OCCCOc2cccc3cccnc23)cc1C,-2.3%,89.1µM*,?,14.7%,-0.5
CCOC(=O)c1c(C)oc2c1c(C(c1cccnc1)N1CCN(C)CC1)c(O)c1ccccc12 (stereo not drawn),-26.8%,-26.1%,?,11.3%,-13.4
CCC1=NN2C(=N)/C(=C\c3cccn3-c3ccc(C)cc3C)C(=O)N=C2S1,-20.2%,-2.1%,?,3.1%,7.8
Cc1ccc(S(=O)(=O)c2nnn(-c3ccc(F)c(Cl)c3)c2N)cc1,-8.1%,/,0.9%,-9.9%,/
O=C(N/N=C/c1cn(-c2cccs2)nc1-c1ccccc1)c1ccc(O)cc1,10µM*[quencher],-12.9%,4.7%,?,-1.4
CC(C)[C@@H]1NC(=O)[C@H](CCCCN)NC(=O)[C@@H](Cc2c[nH]c3ccccc23)NC(=O)[C@H](Cc2ccc(O)cc2)NC(=O)[C@@H](NC(=O)[C@H](N)Cc2ccccc2)CSSC[C@@H](C(=O)N[C@@H](Cc2c[nH]c3ccccc23)C(N)=O)NC1=O,/,26.1%,/,/,-1.2
Cc1ccc2c(C)c(C(=O)N3CCN(Cc4ccc5c(c4)OCO5)CC3)oc2c1C,/,79.4µM*,/,/,0.6
CC(C)C(=O)NC(c1cccs1)c1cc([N+](=O)[O-])c2cccnc2c1O (stereo not drawn),-21.8%,?,14.1µM*,-6.7%,-22.4
CC(C)CO/N=C1/[C@H]2O[C@@H]2[C@@H](O)[C@H]2[C@H]1CCn1c(=O)n(C)c(=O)n12,-12.8%[11.6 µM],16.6%,-11.1%[11.5 µM],1.2%[11.6 µM],1.4
C(=N\Nc1ccccn1)/c1ccc(N2CCOCC2)cc1,-4.4%,39.8µM*,?,?,-0.8
N#Cc1c(N2CCN(C(=O)c3ccco3)CC2)nc(-c2ccccc2)c2c1CCCC2,2.2%,44.7µM*,-16.0%,4.1%,-2.4
Cc1cc(=O)oc2cc(Oc3ncccc3[N+](=O)[O-])ccc12,-15.2%,-5.0%,-12.2%,4.2%,-4.6
Cc1ccc(C2NCCS2)cc1 (stereo not drawn),-16.0%,-13.2%,22.4µM*,?,3.6
NC(=O)c1c(/N=C/c2cccs2)sc2c1CCCC2,-10.4%,-11.2%,2.24µM*,-6.0%,0.5
c1cc2c3c(cccc3c1)NC1(CCCCCC1)N2,?,8.8%,?,9.5%,-10.8
CCn1c(SCC(=O)N/N=C/c2ccc(C)o2)nnc1-c1ccc(C)cc1,-7.8%,?,?,0.5%,5.2
CCCC(C)c1nnc(NC(=O)C2CC(=O)N(CCc3ccc(F)cc3)C2)s1 (stereo not drawn),/,28.2µM*,/,/,0.2
Cc1ccsc1C(=O)OCC(=O)NCc1ccco1,-3.9%,11.9%,-2.3%,0.3%,2.2
O=C(O)COc1nn(Cc2ccccc2)c2ccccc12,/,13.1%,/,/,/
CN(C)S(=O)(=O)c1cc(NC(=O)CSc2nn(-c3ccc(Cl)cc3)c(=S)s2)ccc1Cl,?,16.9%,?,25.1µM*,-2.4
